Screen size: about 5,500 compounds; about 2,000 (36%) were called active. Not shown: some 18% with an inconclusive outcome. Cut-off read from the data, not from the text of the source: active = normalized growth mostly below about 0.91 (no sharp cut-off); inconclusive = no clear call, values can overlap the other calls; inactive = mostly above about 0.92. The list shows a part of the results.
Experiment: chemical genetic growth profiling, strain panel (AID 1159580);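 note: tested at 20 µM; growth read once vehicle control cultures reached saturation at 30 °C; 1 = growth at the plate median or of vehicle wells; lower values mean less growth of the strain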
Settings: growth OD

Measured: normalized growth

CCC(=O)O[C@]1(C(=O)CCl)[C@@H](C)CC2C3CCC4=CC(=O)C=C[C@]4(C)[C@@]3(F)[C@@H](O)C[C@@]21C (stereo partly specified)
inactive: S. cerevisiae deletion strains, locus YJR043C, strain POL32, stronger effect = lower value 0.982 | S. cerevisiae deletion strains, locus YJR066W, strain TOR1, stronger effect = lower value 0.952 | S. cerevisiae deletion strains, locus YKL009W, strain mrt4, stronger effect = lower value 1.01 | S. cerevisiae deletion strains, locus YKL068W, stronger effect = lower value 0.972 | S. cerevisiae deletion strains, locus YKL085W, strain MDH1 (second series), stronger effect = lower value 0.985 | S. cerevisiae deletion strains, locus YKL085W, strain MDH1, stronger effect = lower value 0.985 | S. cerevisiae deletion strains, locus YKL160W, strain elf1, stronger effect = lower value 1.02 | S. cerevisiae deletion strains, locus YKL190W, strain CNB1, stronger effect = lower value 0.981 | S. cerevisiae deletion strains, locus YKR001C, strain vps1, stronger effect = lower value 0.988 | S. cerevisiae deletion strains, locus YKR026C, strain gcn3, stronger effect = lower value 1.03 | S. cerevisiae deletion strains, locus YKR091W, strain srl3, stronger effect = lower value 1.02 | S. cerevisiae deletion strains, locus YLL001W, strain dnm1, stronger effect = lower value 1.02 | S. cerevisiae deletion strains, locus YLL026W, stronger effect = lower value 1.01 | S. cerevisiae deletion strains, locus YLL041C, strain sdh2, stronger effect = lower value 1.01 | S. cerevisiae deletion strains, locus YLR027C, strain aat2, stronger effect = lower value 1.02 | S. cerevisiae deletion strains, locus YLR039C, strain RIC1, stronger effect = lower value 0.959 | S. cerevisiae deletion strains, locus YLR058C, strain SHM2, stronger effect = lower value 0.983 | S. cerevisiae deletion strains, locus YLR102C, strain apc9, stronger effect = lower value 0.985 | S. cerevisiae deletion strains, locus YLR113W, strain HOG1, stronger effect = lower value 0.982 | S. cerevisiae deletion strains, locus YLR221C, strain rsa3, stronger effect = lower value 1.03 | S. cerevisiae deletion strains, locus YLR258W, strain gsy2, stronger effect = lower value 1.02 | S. cerevisiae deletion strains, locus YLR262C, strain YPT6 (second series), stronger effect = lower value 1.02 | S. cerevisiae deletion strains, locus YLR262C, strain YPT6, stronger effect = lower value 0.941 | S. cerevisiae deletion strains, locus YLR268W, strain sec22, stronger effect = lower value 0.961 | S. cerevisiae deletion strains, locus YLR320W, strain mms22, stronger effect = lower value 1.04 | S. cerevisiae deletion strains, locus YLR330W, strain CHS5, stronger effect = lower value 0.971 | S. cerevisiae deletion strains, locus YLR342W, strain FKS1 (second series), stronger effect = lower value 0.999 | S. cerevisiae deletion strains, locus YLR342W, strain FKS1, stronger effect = lower value 1.02 | S. cerevisiae deletion strains, locus YLR357W, strain rsc2, stronger effect = lower value 1.05 | S. cerevisiae deletion strains, locus YLR370C, strain arc18, stronger effect = lower value 1.02 | S. cerevisiae deletion strains, locus YLR371W, strain rom2, stronger effect = lower value 0.976 | S. cerevisiae deletion strains, locus YLR384C, strain iki3, stronger effect = lower value 1.04 | S. cerevisiae deletion strains, locus YLR418C, strain cdc73, stronger effect = lower value 0.969 | S. cerevisiae deletion strains, locus YML016C, strain PPZ1, stronger effect = lower value 0.988 | S. cerevisiae deletion strains, locus YML032C, strain rad52, stronger effect = lower value 0.985 | S. cerevisiae deletion strains, locus YML120C, strain ndi1, stronger effect = lower value 1 | S. cerevisiae deletion strains, locus YML124C, strain tub3, stronger effect = lower value 0.993 | S. cerevisiae deletion strains, locus YMR058W, strain fet3, stronger effect = lower value 1.02 | S. cerevisiae deletion strains, locus YMR078C, strain ctf18, stronger effect = lower value 0.983 | S. cerevisiae deletion strains, locus YMR125W, strain sto1, stronger effect = lower value 1.02 | S. cerevisiae deletion strains, locus YMR129W, stronger effect = lower value 1.02 | S. cerevisiae deletion strains, locus YMR205C, strain PFK2, stronger effect = lower value 1.04 | S. cerevisiae deletion strains, locus YMR223W, strain ubp8, stronger effect = lower value 0.982 | S. cerevisiae deletion strains, locus YMR231W, strain pep5, stronger effect = lower value 1.02 | S. cerevisiae deletion strains, locus YMR263W, strain SAP30, stronger effect = lower value 0.987 | S. cerevisiae deletion strains, locus YMR307W, strain GAS1, stronger effect = lower value 0.87 | S. cerevisiae deletion strains, locus YNL067W, strain RPL9B, stronger effect = lower value 0.992 | S. cerevisiae deletion strains, locus YNL071W, strain lat1, stronger effect = lower value 1.02 | S. cerevisiae deletion strains, locus YNL183C, strain NPR1, stronger effect = lower value 0.935 | S. cerevisiae deletion strains, locus YNL209W, strain ssb2, stronger effect = lower value 1.01 | S. cerevisiae deletion strains, locus YNL233W, strain BNI4, stronger effect = lower value 1.01 | S. cerevisiae deletion strains, locus YNL248C, strain rpa49, stronger effect = lower value 1.02 | S. cerevisiae deletion strains, locus YNL250W, strain rad50, stronger effect = lower value 0.988 | S. cerevisiae deletion strains, locus YNL271C, strain bni1, stronger effect = lower value 0.963 | S. cerevisiae deletion strains, locus YNL298W, strain CLA4, stronger effect = lower value 0.964 | S. cerevisiae deletion strains, locus YNL307C, strain MCK1, stronger effect = lower value 0.987 | S. cerevisiae deletion strains, locus YNL322C, strain KRE1 (second series), stronger effect = lower value 1.03 | S. cerevisiae deletion strains, locus YNL322C, strain KRE1, stronger effect = lower value 0.988 | S. cerevisiae deletion strains, locus YNR049C, strain mso1, stronger effect = lower value 1.01 | S. cerevisiae deletion strains, locus YNR052C, strain pop2, stronger effect = lower value 0.988 | S. cerevisiae deletion strains, locus YOL006C, strain TOP1, stronger effect = lower value 0.958 | S. cerevisiae deletion strains, locus YOL012C, strain htz1 0.831 | S. cerevisiae deletion strains, locus YOL147C, strain pex11, stronger effect = lower value 0.986 | S. cerevisiae deletion strains, locus YOR001W, strain rrp6, stronger effect = lower value 1.03 | S. cerevisiae deletion strains, locus YOR061W, strain CKA2, stronger effect = lower value 0.978 | S. cerevisiae deletion strains, locus YOR069W, strain VPS5, stronger effect = lower value 0.978 | S. cerevisiae deletion strains, locus YOR070C, strain gyp1, stronger effect = lower value 1.02 | S. cerevisiae deletion strains, locus YOR080W, strain dia2, stronger effect = lower value 1.03 | S. cerevisiae deletion strains, locus YOR083W, strain WHI5, stronger effect = lower value 1.02 | S. cerevisiae deletion strains, locus YOR106W, strain vam3, stronger effect = lower value 1.02 | S. cerevisiae deletion strains, locus YOR136W, strain idh2, stronger effect = lower value 0.995 | S. cerevisiae deletion strains, locus YOR144C, strain elg1, stronger effect = lower value 0.997 | S. cerevisiae deletion strains, locus YOR184W, strain ser1, stronger effect = lower value 0.986 | S. cerevisiae deletion strains, locus YOR231W, strain MKK1, stronger effect = lower value 0.959 | S. cerevisiae deletion strains, locus YOR265W, strain rbl2, stronger effect = lower value 1.02 | S. cerevisiae deletion strains, locus YOR270C, strain vph1, stronger effect = lower value 0.984 | S. cerevisiae deletion strains, locus YOR290C, strain snf2, stronger effect = lower value 1.02 | S. cerevisiae deletion strains, locus YOR316C, strain cot1, stronger effect = lower value 0.991 | S. cerevisiae deletion strains, locus YPL051W, strain arl3, stronger effect = lower value 1.02 | S. cerevisiae deletion strains, locus YPL055C, strain LGE1, stronger effect = lower value 1.01 | S. cerevisiae deletion strains, locus YPL078C, strain atp4, stronger effect = lower value 1.02 | S. cerevisiae deletion strains, locus YPL106C, strain sse1, stronger effect = lower value 1.06 | S. cerevisiae deletion strains, locus YPL240C, strain hsp82, stronger effect = lower value 1.01 | S. cerevisiae deletion strains, locus YPL241C, strain CIN2, stronger effect = lower value 0.981 | S. cerevisiae deletion strains, locus YPL256C, strain CLN2, stronger effect = lower value 0.961 | S. cerevisiae deletion strains, locus YPR119W, strain clb2, stronger effect = lower value 0.981 | S. cerevisiae deletion strains, locus YPR141C, strain kar3, stronger effect = lower value 0.967 | S. cerevisiae deletion strains, locus YPR163C, strain tif3, stronger effect = lower value 0.956 | S. cerevisiae deletion strains, locus YPR167C, strain met16, stronger effect = lower value 0.978 | S. cerevisiae deletion strains, strain wtn01, stronger effect = lower value 0.998 | S. cerevisiae strains, strain wild type, stronger effect = lower value 0.98
